From PubChem BioAssay (Tox21)
Inconclusive results are not listed. A number with no mark means an inactive call. Active and inactive are the calls of the source. Calls follow the shape of the full dose curve.
% is scaled to controls: 0 for no effect and ±100 for the full control effect; potency is read from the fitted curve at half-maximal effect.

Assay: qHTS assay to identify small molecule agonists of the endoplasmic reticulum stress response signaling pathway - cell viability counter screen (AID 1159517); also: nearly all actives have a fitted effect of over 50% in size
Settings: ESRE-bla HeLa viability, CellTiter-Glo luminescence, 5 h; series mostly up to 61 µM; activity change, negative = cytotoxicity: at the top concentration
Excerpt: U.S. Tox21 Program National Center for Advancing Translational Sciences [NCATS] NIH Chemical Genomics Center [NCGC] U.S. Environmental Protection Agency [EPA] National Institutes of Environmental Health Sciences [NIEHS] National Toxicology Program [NTP] U.S. Food and Drug Administration [FDA] Tox21 Assay Overview: Endoplasmic Reticulum (ER) plays an important role in cellular signaling, protein folding/maturation, stress response, lipid biosynthesis, calcium storage and release etc. Under stress conditions, proteins in ER misfold or unfold, and leading to the expression of ER stress responsive genes. ER stress has been associated with a variety of pathophysiological conditions such as cancer, inflammation, neurodegenerative diseases, diabetes, ischemic heart disease etc. To identify the compounds that induce ER stress response, an ER stress reporter cell line, CellSensor ESRE-bla HeLa (Life Technologies, Carlsbad, CA) containing a beta-lactamase reporter gene under control of the Endoplasmic reticulum Stress Response Element (ESRE) was used to screen Tox21 10K compound library. The cytotoxicity of the Tox21 compound library against the ESRE-bla HeLa cell line was tested in parallel by measuring cell viability using the CellTiter-Glo assay in the same wells.
Tox21 Assay Protocol Summary: ESRE-bla HeLa cells were dispensed at 1,500 cells/6 uL of assay medium per well into black wall/clear-bottom 1536-well plates using a Multidrop Combi (ThermoFisher Scientific, Waltham, MA) dispenser. After the assay plates were incubated at 37 C and 5% CO2 for an overnight, 23 nL of compounds dissolved in DMSO, positive controls or DMSO only was transferred to the assay plate by a Pintool station (Kalypsys, San Diego, CA). The assay plates were incubated at 37 C and 5% CO2 for 5 hr. One uL of LiveBLAzer B/G FRET substrate (Life Technologies) was added using a FRD (Flying Reagent Dispenser, Aurora Discovery, San Diego, CA) and the plates were incubated at room temperature for 2 hr. Fluorescence intensity (405 nm excitation, 460 nm and 530 nm emissions) was measured using an Envision plate reader (PerkinElmer, Shelton, CT). For cytotoxicity, 4 ul/well of CellTiter-Glo reagent was added into the assay plates using an FRD. After 30 min incubation at room temperature, the luminescence intensity was measured using a ViewLux plate reader (PerkinElmer).
In the case of COc1cccc(N(C)C(=S)Oc2ccc3c(c2)CCCC3)n1, the “activity change, negative = cytotoxicity” value was -11.9%. For CCCCCCCCCCCCCCCCCCOS(=O)(=O)O, the “activity change, negative = cytotoxicity” value was -28.2%. In the case of C/C=C(/C(=C/C)c1ccc(OC(C)=O)cc1)c1ccc(OC(C)=O)cc1, the “activity change, negative = cytotoxicity” value was -11.7%. In the case of Cc1ccc(C(C)OC(=O)C2(C)CCC(C(=O)O)C2(C)C)cc1 (stereo not given), the “activity change, negative = cytotoxicity” value was 6.72%. In the case of OC[C@H]1O[C@@H](OCCc2ccc(O)cc2)[C@H](O)[C@@H](O)[C@@H]1O, the “activity change, negative = cytotoxicity” value was -34.4%. With O=C(NCCO[N+](=O)[O-])c1cccnc1 the “activity change, negative = cytotoxicity” value was 2.83%. In the case of Nc1cc(C(=O)O)c(O)c(S(=O)(=O)O)c1, the “activity change, negative = cytotoxicity” value was 5.67%. With CC(C)(O)c1ccc(CNC(=O)c2cccnc2Oc2ccc(F)cc2)cc1 the “activity change, negative = cytotoxicity” value was -9.26%. For NS(=O)(=O)c1ccc(N2CCCCS2(=O)=O)cc1, the “activity change, negative = cytotoxicity” value was 9.97%. For O=C1OC(CN2CCOCC2)CN1/N=C/c1ccc([N+](=O)[O-])o1 (stereo not given), the “activity change, negative = cytotoxicity” value was -4.79%. In the case of CCCCNc1ccc(C(=O)OCCOCCOCCOCCOCCOCCOCCOCCOCCOC)cc1, the “activity change, negative = cytotoxicity” value was 16.4%. With O=C(O)CNCC(=O)O the activity change, negative = cytotoxicity was -2.31% [at 6.95 µM]. With O=C(OCCCCCCOC(=O)c1ccccc1)c1ccccc1 the “activity change, negative = cytotoxicity” value was -1.83%. With CCO[C@H](Cc1ccc(OCCc2ccc(OS(C)(=O)=O)cc2)cc1)C(=O)O the “activity change, negative = cytotoxicity” value was -0.667%. With CCC(C)(C)CC the “activity change, negative = cytotoxicity” value was -24.6% [at 78.8 µM]. For CN(C)CCCN1c2ccccc2Sc2ccccc21, the “activity change, negative = cytotoxicity” value was -1.72%. In the case of CCCCCCCCO[C@@H]1O[C@H](CO)[C@@H](O)[C@H](O)[C@H]1O, the “activity change, negative = cytotoxicity” value was 7.68%. For O=C1OC(=O)C2C3C=CC(C3)C12 (stereo not given), the “activity change, negative = cytotoxicity” value was -0.611%. For c1ccc(C(O[C@H]2CCCN(CCc3ccc4c(c3)OCO4)C2)c2ccccc2)cc1, the “activity change, negative = cytotoxicity” value was -17.2%. In the case of Cc1cc(N)c2cc(NC(=O)Nc3ccc4nc(C)cc(N)c4c3)ccc2n1, the “activity change, negative = cytotoxicity” value was -39.4%. For C[N+](C)(C)CCOC(=O)CCC(=O)OCC[N+](C)(C)C, the “activity change, negative = cytotoxicity” value was 8.44%. For Brc1c2ccccc2c(Br)c2ccccc12, the activity change, negative = cytotoxicity was -1.22% [at 6.95 µM]. With S=C([S-])NCCNC(=S)[S-].[Mn+2] the “activity change, negative = cytotoxicity” value was 3.4%. With OCCN1CCN(CCCN2c3ccccc3C=Cc3ccccc32)CC1 the “activity change, negative = cytotoxicity” value was 13.4%. With CCOc1ccc(O)cc1 the “activity change, negative = cytotoxicity” value was -17.7%. With COC(=O)C1=C(C)NC(COC(N)=O)=C(C(=O)OC(C)C)C1c1cccc(Cl)c1Cl (stereo not given) the “activity change, negative = cytotoxicity” value was 0.882%. With CCC(C)c1cc(C(C)(C)C)c(O)c(C(C)(C)C)c1 (stereo not given) the “activity change, negative = cytotoxicity” value was -15.1%. In the case of CN(C)c1ccc(C(c2ccccc2)c2ccc(N(C)C)cc2)cc1, the “activity change, negative = cytotoxicity” value was 7.19%. For CCOCC(O)COc1ccc(NC(=O)CC[S+](C)C)cc1 (stereo not given), the “activity change, negative = cytotoxicity” value was -0.984%. For CC(=O)c1ccc2c(c1)N(CCCN1CCC(CCO)CC1)c1ccccc1S2, the “activity change, negative = cytotoxicity” value was 5.94%. In the case of CC(C)C[C@H]1C(=O)N2CCC[C@H]2[C@]2(O)O[C@](NC(=O)[C@@H]3C=C4c5cccc6[nH]c(Br)c(c56)C[C@H]4N(C)C3)(C(C)C)C(=O)N12, the “activity change, negative = cytotoxicity” value was 19.5% [at 28.5 µM]. In the case of CCCCCCc1ccc(-c2ccc(C#N)cc2)cc1, the “activity change, negative = cytotoxicity” value was -5.07%. In the case of CC(C)OC(=O)C(C)N(C(=O)c1ccccc1)c1ccc(F)c(Cl)c1 (stereo not given), the “activity change, negative = cytotoxicity” value was -18.7%. With ClCCOCCOCCCl the “activity change, negative = cytotoxicity” value was -0.102%. With CC(=O)OC[C@H]1O[C@@H](n2ncc(=O)[nH]c2=O)[C@H](OC(C)=O)[C@@H]1OC(C)=O the “activity change, negative = cytotoxicity” value was 3.71%. For CC(C)(CO)[N+](=O)[O-], the “activity change, negative = cytotoxicity” value was -0.6%. In the case of CC[N+]1(CC)CCC(=C(c2ccccc2)c2ccccc2)C1C (stereo not given), the “activity change, negative = cytotoxicity” value was -7.46%. In the case of CCCCCCOC(=O)NC(=N)c1ccc(NCc2nc3cc(C(=O)N(CCC(=O)OCC)c4ccccn4)ccc3n2C)cc1, the Potency was 21.3 µM (active). For Cn1c(=O)cc(Oc2ccc(F)cc2F)c2cnc(NCC(C)(C)O)nc21, the “activity change, negative = cytotoxicity” value was 12.9%. In the case of CCCCCC[C@@H](O)C/C=C\CCCCCCCC(=O)OC, the “activity change, negative = cytotoxicity” value was 17.8% [at 78.8 µM].
